Bioassay records: PubChem BioAssay, Sanford-Burnham Center for Chemical Genomics
Compounds with a hit are over-represented: about 4% of the library has one in this group of screens.
tim23-1 inh – inhibits growth of tim23-1 mutant yeast; S. cerevisiae tim23-1 growth, BacTiter-Glo luminescence, 24 h; actives 1.3% (n = 330,000); AID 463212; inhibition, % at 20 µM;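 active = growth inhibition of the mutant yeast at or above 50%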;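 note: temperature-sensitive mutant grown at 25 °C; plate controls were DMSO-treated mutant yeast for no effect and medium wells lacking yeast for full effect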
TIM10 inh – growth inhibitors of TIM10 yeast strain; S. cerevisiae TIM10 strain growth, BacTiter-Glo luminescence, 24 h; inhibition, % at 10 µM; actives 1.4% (n = 330,000); AID 463195;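 active = inhibition of 40% or more at the single tested concentration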;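 note: wild-type TIM10 isogenic control strain grown at permissive 25 °C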
NALP1 yeast inh – blocks the NALP1 inflammasome reconstituted in yeast | S. cerevisiae NALP1/ASC/caspase-1 growth, X-gal OD620, 72 h | actives 0.61% (n = 280,000) | inhibition, % at 10 µM; in the data active = inhibition mostly above about 24%, no sharp cut-off; inactive = mostly below about 32%
NALP3 yeast inh – inhibitors of NALP3 inflammasome in yeast. Yeast reconstituted NLRP3/ASC/caspase-1, beta-gal luminescence, 24 h. inhibition, % at 10 µM. actives 0.39% (n = 330,000). AID 2825;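 active = inhibition of 50% or more; inactive = inhibition below 50%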;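 note: plate controls were induced DMSO wells for no effect and uninduced yeast grown without galactose for full effect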
tim10-1 inh – tim10-1 yeast growth inhibition; S. cerevisiae tim10-1 ts strain growth, BacTiter-Glo, 24 h; inhibition, % at 20 µM; actives 2.2% (n = 330,000);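 active = inhibition of at least 40%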;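 note: mutant grown at 25 °C; 0% = DMSO wells with yeast and 100% = wells holding no yeast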
NALP3 yeast conf – NALP3 inhibition confirmation in yeast; shares compounds with NALP3 yeast inh; yeast expressing human NALP3, luminescence; inhibition, % at 10 µM; actives 81% (n = 1,300); AID 435006; in the data active = inhibition above about 48%
Casp1-ASC yeast – counter-screen for NALP3 inhibitors: yeast caspase-1-ASC | shares compounds with NALP3 yeast inh | inhibition, % at 10 µM | actives 66% (n = 1,000) | yeast expressing Caspase-1-ASC, luminescence counter screen | AID 488784
NALP3 retest – yeast NALP3 inhibition, confirmed on retest. shares compounds with NALP3 yeast inh. AID 488794. yeast expressing human NALP3, luminescence read-out. inhibition, % at 10 µM. actives 53% (n = 1,000)
tim10-1 confirm – confirmation of tim10-1 mutant yeast growth inhibitors | shares compounds with tim10-1 inh | S. cerevisiae tim10-1 ts strain growth, BacTiter-Glo, 24 h | inhibition, % at 20 µM | actives 56% (n = 7,400) | AID 463213;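 active = inhibition of yeast growth at or above a set limit in either of two repeat tests at 20 µM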;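 note: tim10-1 mutant grown at permissive 25 °C to find synthetic lethal compounds; 0% = DMSO yeast wells and 100% = medium wells without yeast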
TIM10 conf – confirmation of TIM10 yeast growth inhibitors | AID 463215 | inhibition, % at 10 µM | actives 63% (n = 4,600) | S. cerevisiae tim10 strain growth, BacTiter-Glo luminescence, 24 h | shares compounds with TIM10 inh;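 active = inhibition of yeast growth at or above a set limit in either of two replicates at 10 µM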;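 note: this counterscreen used the strain with wild-type TIM10; 0% = yeast with DMSO and 100% = medium wells lacking yeast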
tim23-1 confirm – tim23-1 yeast growth inhibition, confirmed; shares compounds with tim23-1 inh; S. cerevisiae tim23-1 growth, BacTiter-Glo luminescence, 24 h; inhibition, % at 20 µM; actives 83% (n = 4,400); AID 463218;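 active = inhibition above about 39% in either of two replicate wells at 20 µM, limit read from the data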;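 note: temperature-sensitive tim23-1 mutant grown at 25 °C; 0% = DMSO wells with yeast and 100% = medium wells without yeast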
Active calls of the source: *; nt = no result given; ! = a repeat was not active. Cut-off read from the data, not from the text of the source, unless noted: active = inhibition above about 50%; inactive = the rest.

SMILES | tim23-1 inh | TIM10 inh | NALP1 yeast inh | NALP3 yeast inh | tim10-1 inh | NALP3 yeast conf | Casp1-ASC yeast | NALP3 retest | tim10-1 confirm | TIM10 conf | tim23-1 confirm
Fc1cccc(Cc2noc(CN3CCCCC3c3ccccn3)n2)c1 (centres undefined) | 26.1 | 12.7 | 7.0 | 22.7 | 2.2 | nt | nt | nt | nt | nt | nt
CCOc1ccc(N/C=C/C(=O)c2ccccc2)c([N+](=O)[O-])c1 | 57.3* | 70.2* | 51.3* | 58.9* | 38.0 | -26.8 | nt | nt | nt | -1.3 | 77.0*
Cc1ccc(C)c(NC(=O)c2ccccc2O)c1 | 33.7 | -3.5 | 8.3 | 49.0 | 5.4 | nt | nt | nt | nt | nt | nt
COc1ccc(-c2csc(NC(=O)c3ccccc3F)c2C(=O)O)cc1 | 85.4* | 75.2* | 20.8 | 81.2* | 80.8* | 93.7* | 90.6* | 81.3* | 74.8* | 72.1* | 85.9*
O=C(CNC(=O)c1ccc(Br)o1)Nc1ccncc1 | 2.4 | -2.2 | nt | 22.7 | 2.4 | nt | nt | nt | nt | nt | nt
COC(=O)[C@@H](Cc1c[nH]c2ccccc12)NC(=O)CCC(=O)c1ccc(Br)cc1 | 24.4 | 15.4 | 17.6 | 6.8 | 33.7 | nt | nt | nt | nt | nt | nt
Cc1noc(C)c1C(=O)Nc1nc2ccc(Cl)cc2s1 | 62.4* | 32.5 | 7.8 | 57.9* | 50.0* | 71.8* | 70.8* | 57.9* | 31.9* | nt | 47.3*
O=C(Nc1cc(S(=O)(=O)N2CCCCC2)ccc1N1CCOCC1)c1ccc(F)cc1 | 10.6 | -0.5 | nt | 20.9 | -6.4 | nt | nt | nt | nt | nt | nt
Cc1ccc(-c2nc(CNC(=O)c3cc(C)on3)cs2)cc1 | 52.6* | -8.4 | 19.7 | 65.6* | -11.0 | 74.8* | 68.2* | 53.6* | nt | nt | 40.6*
CC(C)(C)c1csc(NC(=O)c2ccccc2O)n1 | 89.4* | 67.3* | 13.6 | 54.6* | 83.9* | 55.1* | 59.0* | 49.0 | 84.1* | 72.1* | 92.5*
O=C(N/N=C/C(Br)=C\c1ccccc1)c1ccco1 | 65.6* | -14.9 | 8.1 | 63.8* | -87.6 | 77.2* | 74.0* | 53.5* | nt | nt | 45.5*
Cc1nnsc1C(=O)NNS(=O)(=O)c1cc(C(F)(F)F)cc(C(F)(F)F)c1 | -0.4 | -11.1 | 18.6 | -4.2 | -4.1 | nt | nt | nt | nt | nt | nt
O=C1c2ccccc2C(=O)N1CCOc1ccccc1Cl | 17.3 | -8.4 | 4.1 | 16.7 | 23.8 | nt | nt | nt | nt | nt | nt
O=C(Nc1cccc(Cl)c1)c1ccc2c(=O)n3c(nc2c1)CCCCC3 | 54.4* | 73.5* | 1.4 | 70.2* | 44.5* | 65.7* | nt | nt | 30.4 | -14.9 | 80.0*
C/C(=N\NC(=O)c1ccc(Cl)cc1)c1ccccn1 | 50.3* | 22.5 | 36.2* | 71.8* | 6.2 | 85.5* | 94.0* | 83.4* | nt | nt | 44.6*
N#Cc1ccc(-c2nc3cc(Cl)ccc3c(=O)n2O)cc1 | 50.4* | 27.7 | 41.5* | 63.4* | 28.1 | 72.3* | 50.8* | 63.6* | nt | nt | 55.6*
O=[N+]([O-])c1ccc(NC(=S)NCCc2ccc(Cl)cc2)cc1 | 65.1* | 72.0* | 23.7 | 68.5* | 64.7* | 67.5* | 93.2* | 94.0* | 72.7* | 85.4* | 67.6*
COc1ccc(CCn2c(N)c(C(=O)NCc3ccco3)c3nc4ccccc4nc32)cc1 | 4.8 | 20.8 | 24.7 | 2.4 | 29.0 | nt | nt | nt | nt | nt | nt
COc1cccc2c1C(=O)c1c(O)c3c(c(O)c1C2=O)C[C@@](O)(C(=O)CO)C[C@@H]3O[C@H]1C[C@H](N)[C@H](O)[C@H](C)O1 | 52.2* | -6.4 | 18.6 | 65.0* | 10.6 | 69.4* | 74.8* | 65.8* | nt | nt | 43.8*
C#CCOc1ccc2c3c(c(=O)oc2c1)CCCC3 | 57.4* | -0.2 | 23.6 | 59.0* | 38.7 | 61.8* | 60.0* | 35.3 | nt | nt | 49.8*
CCOC(=O)N1C(=O)C2(CCCCC2)N(c2ccccc2Cl)C1=S | 77.7* | 56.6* | 38.3 | 63.8* | 59.9* | 67.2* | 34.0 | 50.6* | 52.2* | -1.8 | 68.0*
CC1(C)CC(=O)C(C(=O)C2CCN(S(=O)(=O)c3ccccc3)CC2)C(=O)C1 | -1.1 | 12.5 | 6.1 | 13.7 | 16.7 | nt | nt | nt | nt | nt | nt
CC(NC(=O)c1ccco1)C(=O)N1CCCCC1 (centres undefined) | -3.4 | 7.6 | 5.5 | -1.2 | -7.0 | nt | nt | nt | nt | nt | nt
CCN(CC(=O)Nc1ccc(NC(C)=O)cc1)C(=O)c1ccc(NC2CC2)c([N+](=O)[O-])c1 | 12.8 | 0.8 | nt | 28.3 | 9.1 | nt | nt | nt | nt | nt | nt
Oc1c(I)cc(Cl)c2cccnc12 | 70.2* | 56.2* | 70.0* | 59.0* | 66.9* | 68.2* | 71.7* | 78.5* | 56.5* | 70.2* | 73.2*
SMILES | tim23-1 inh | TIM10 inh | NALP1 yeast inh | NALP3 yeast inh | tim10-1 inh | NALP3 yeast conf | Casp1-ASC yeast | NALP3 retest | tim10-1 confirm | TIM10 conf | tim23-1 confirm
O=C(/C=C/c1ccccc1Cl)Nc1ccccc1 | 65.1* | 32.5 | -9.1 | 65.0* | 7.9 | 75.5* | 79.1* | 74.3* | nt | nt | 57.8*
CS/C(=N\S(=O)(=O)c1cccs1)Nc1cccc(Cl)c1C | 19.9 | 24.4 | 13.6 | -117.6 | 19.3 | -3.3 | nt | nt | nt | nt | nt
CCCc1nc2c(ccc3ccccc32)cc1CC | -3.9 | -13.5 | 10.1 | 12.1 | -18.9 | nt | nt | nt | nt | nt | nt
O=C(Sc1cccc2cccnc12)c1ccccc1Br | 88.8* | 53.2* | 29.3 | 65.9* | 55.6* | 63.7* | nt | nt | 72.0* | 73.8* | 67.3*
CCOC(=O)C1CCN(C(=O)Cc2ccccc2OC)CC1 | -5.0 | -6.3 | 4.3 | 11.6 | -19.5 | nt | nt | nt | nt | nt | nt
O=c1c2ccccc2nc(-c2ccc(Cl)c(Cl)c2)n1O | 79.1* | 62.1* | -3.2 | 64.5* | 49.1* | 42.4 | 26.0 | 33.4 | 29.6* | 54.8* | 73.4*
Cc1ccn2c(NC(=O)c3cccs3)c(-c3ccccc3)nc2c1 | 21.8 | 12.8 | 30.6 | 11.1 | 0.7 | nt | nt | nt | nt | nt | nt
CC(C)CC1Nc2ncnc(N3CCOCC3)c2N(Cc2ccc(Br)cc2)C1=O (centres undefined) | 15.2 | 12.8 | nt | 7.4 | 14.7 | nt | nt | nt | nt | nt | nt
C/C(CC(C)(C)C1CCCCC1)=N\NC(N)=S | 78.5* | 55.1* | 8.7 | 54.5* | 68.8* | 19.5 | nt | nt | 70.2* | 72.7* | 63.6*
CN1/C(=C\C(=O)c2cccs2)Sc2ccccc21 | 59.0* | 62.8* | -4.4 | 62.3* | 38.4 | 20.7 | nt | nt | nt | 60.3* | 80.3*
C[C@@]12C(=O)Nc3ccc(Cl)cc3C(=O)N1[C@H]1c3ccccc3OC[C@@H]1[C@@H]2c1ccccc1 | 61.3* | -0.2 | nt | 78.8* | 23.0 | 90.8* | 70.5* | 66.5* | nt | nt | 57.2*
CC(=O)c1cccc(NC(=O)CCCCCn2nnc3ccccc3c2=O)c1 | 22.1 | -17.1 | 22.1 | 11.0 | 20.0 | nt | nt | nt | nt | nt | nt
C=Cn1cc[n+](CC(=O)c2ccc(Br)cc2)c1 | -16.6 | -19.0 | -4.8 | 13.1 | -10.7 | nt | nt | nt | nt | nt | nt
CN(C)S(=O)(=O)c1cccc(C(=O)Nc2ccccc2)c1 | 4.3 | 6.8 | 31.8 | 14.1 | -14.1 | nt | nt | nt | nt | nt | nt
